Measured values reported in the supplement of paper PMC6555819.

Test system: THRa homodimer (NR concentration 90 nM)
Assay: PBM binding z-score (relative to random genomic background probes); higher = stronger binding; sequences stand for … in GC…GCGATTGACAGCGTAGAATGAAGG
How it was run: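 Binding z-scores take random background probes as their reference. They come from custom Agilent 4×180K protein-binding microarrays incubated 1 h with ligand-free nuclear receptor dimers, with antibodies against each partner (one per run) detecting binding. Scanned fluorescence was regression-normalized.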

Sequence | PBM binding z-score
AGAACGAGGGCAAAGAGTTGATAGCACGGGTGGC | -0.224
CAAACTAGGTCACGAAAGGTCTAAGTCGAATGAC | 1.73
GATACAGGGTCAGCTAGCGGCCAGAGTATGGAAA | -0.0331
TCTTCTAGATCAACAGGAGGTTAAGAAAGATCGA | -0.076
TCTCGGAGGACACGAAAGGTCACAGCTCGACATC | 2.38
ACTATTAGTTGACTTACGGCAACCGATACGACGC | -0.0482
TCTATTTGGTCACGGAGGTCACACACGACGGGTA | 3.38
TCTCGGAGGACACGACAGGTCAGAGCTCGACATC | 1.04
TGAAAGAGGTTAAAGATCAGGGAACGTGGCGTCG | -0.693
CAAACTAGGTTAAGGTCAAAGTCGGTTTGTGCCA | 5.29
AATACAGGGTCATCGTAGGCGAGAGTACGCACAG | 1.32
CTCGAAAGGTCGGGCTCAGGTGAGTATACCAAAC | 1.06
ATCGAAAGGTCGACGAGGCGAGTATACACCGTTT | -0.128
CCGACTGGGGCATAAGGTTTCCATAAGCCAGCCC | -0.206
CCTAGCAGGCCAGGGTTACTCAAGCATTTCGCTT | -0.445
TTACCCAGGTGAAAGGTCGTTGATGCACGCCTTG | 1.26
CGTACTAGGTCAAGGACAGTGAATCTCCGCACGC | 2.42
ACTAGCAGGCCAAGTGTGGGTCACTCAAACAAAG | -0.207
CCAGACAGGTGAAAGATAACTCAGTCTGGTACGC | -0.296
CCTGTTAGGTCAATGGTCAGCTAAAGCAGCTCGC | 2.18

Sequence | PBM binding z-score
AGTCAAAGTTCAGGACGTGGTAACGTAAAGCACG | 0.614
CGTCCAAGGTCAGAGAGGTCAGAGAATGCCGAGT | 2.72
AGAACGAGGGCACGCAGAGTTGATAGCAGAGTAG | 0.33
GCTGCTAGGTGAGGTTGGTCAGCTAACGGGTACG | -0.133
GCAGACAGGTGAAACCCAGGTAACTCAGGGTGGC | 0.116
TGAATGCGGTTATAAGATCAGGGAACGTTGCAAA | -0.559
ACTAGTTGGTCAGCTGAGGTCACAGACAATTCGG | 5.44
TCTCGGAGGACACGAAAGGTCAGAGCCCGACATC | 1.25
GTACCGAGGTGAATAGGTCGTTGATGAGTAGGCG | 0.482
CGTCCAAGGTCTTAGGAGGTCAGTGAAGACAGAT | 1.15
GGAACGAGGACATTCGAGTTGATAGCATGGCGAT | 0.823
ACCGAAAGGTCGTGAGGTGAGTATACAGAAAGGC | 1.28
CGTCCAAGGTCAATGCTAGTTCAGTGAAAGCATT | 2.17
ATCGAAAGGTCGAGGTGAGTATGGAGAAAGGGAA | 0.743
TCAGACAGGTGAAGATAACTCAGGTACGCAGTCG | 0.4
CCTACTGGGCCATCAGGTCATTAATATCAACGTT | 2.9
CAAACTAGCTCAAGAGGTCAAAGTCCGCTTCCCG | 1.72
TCATATAGGTAAATGCTAGGTGTAAGTCCGATCT | 0.0913
TGAACGAGGTTATAAGATCAGGGAACGTTGCAAA | -0.282
CCTACTGGGCCAAAGGTAATTGATTCCAATGCTC | -0.123
